Compound activity from PubChem BioAssay.
TDP1 cell CPT: DT40-hTDP1 cell growth loss with CPT; AID 686979; Potency, µM (doses to about 46.2 µM), inactives show at the highest dose activity change, negative = growth inhibition, usual class: inhibitors; actives 12% (n = 420,000); chicken DT40 Tdp1-/-;hTDP1 cells + 20 nM CPT, ATP luminescence, 48 h; further: nearly all actives have a fitted effect of over 55% in size
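Cell growth measured by CellTiter-Glo luminescence after a minimum 48 h, 37 C compound exposure with 20 nM CPT in Tdp1-knockout DT40 cells stably expressing hTDP1, seeded 400/well; qHTS titration format.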
KB-3-1 cytotox: kills parental KB-3-1 adenocarcinoma cells; actives 1.4% (n = 400,000); Potency, µM (doses to about 46.1 µM), most hits filed as cytotoxic; KB-3-1 viability, CellTiter-Glo ATP luminescence, 72 h; further: nearly all actives have a fitted effect of over 60% in size
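Parental KB-3-1 adenocarcinoma cells in phenol-red-free DMEM with 10% FBS were pin-treated with compounds at several concentrations, incubated 72 h at 37 °C, and viability read by CellTiter-Glo luminescence; concentration-effect curves were fitted after normalization.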
HT1080 IDH1KD tx: HT-1080 IDH1 knockdown cell toxicity (counter line). HT-1080 IDH1 knockdown viability, ATP luminescence, 48 h. Potency, µM (titrated, usually from 46.1 µM), for the others: at the highest dose activity, negative = toxicity, hits mostly cytotoxic. actives 2% (n = 360,000);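 further: 0% = DMSO wells and -100% = cell-free medium wells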
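Luminescent ATP read-out (CellTiter-Glo, 10 min at room temperature) after 48 h compound exposure at 37 °C gave viability of IDH1-knockdown HT-1080 cells. Activity was normalised to DMSO and cell-free wells, then fitted as concentration-response curves.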
HT1080NT lethal: kills 2HG-producing HT-1080-NT fibrosarcoma cells; HT-1080-NT fibrosarcoma viability, CellTiter-Glo ATP luminescence, 48 h; Potency, µM (highest dose often 46.1 µM), for inactives: top-dose activity, negative = less viability, usual class: cytotoxic; actives 1.6% (n = 360,000);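 further: NT is the 2HG producing partner of a matched IDH1 knockdown line; 0% = DMSO-treated cells and -100% = media-only wells without cells; nearly all actives have a fitted effect of over 55% in size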
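Viability of the 2HG-overproducing fibrosarcoma line after 48 hours of compound exposure at 37 degrees C was determined by luminescence with CellTiter-Glo, and concentration-effect curves were then fitted and categorized.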
KB-V1 cytotox: KB-V1 MDR subline cytotoxicity | Potency, µM (highest dose often 46.1 µM), hits mostly cytotoxic | KB-V1 MDR cells viability, CellTiter-Glo, 72 h | actives 3.4% (n = 400,000) | AID 1347076; further: nearly all actives have a fitted effect of over 60% in size
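Drug-selected KB-V1 cells, grown in DMEM lacking phenol red with 10% FBS, receive compound titrations; after three days at 37 degrees C, surviving cell ATP is quantified by CellTiter-Glo luminescence and responses normalized and curve-fitted.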
DT40 TDP1 no CPT: qHTS for Inhibitors of human tyrosyl-DNA phosphodiesterase 1 (TDP1): qHTS in cells in absence of CPT. AID 686978, 2013. DT40 Tdp1-/- hTDP1 cells, no CPT, ATP luminescence, 48 h. Potency, µM (titrated, usually from 46.2 µM), inactives show at the highest dose activity change, negative = growth inhibition, actives largely listed as inhibitors. actives 15% (n = 420,000); further: nearly all actives have a fitted effect of over 55% in size
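Seeded 400 DT40-hTDP1 cells/well (vehicle DMSO, no 20 nM CPT); pinned compounds; ≥48 hr at 37 °C; CellTiter-Glo luminescence as viability measure.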
* hit, by the source's call; i = inactive; u = inconclusive; x = no result shown; [ ] = remark or other dose. Compounds with a hit are over-represented: about 19% of the library has one in this group of screens. The call rests on the fitted dose curve; in most records, active means well fitted curve in the direction sought with a large enough effect; inconclusive means small, poorly fitted or top-dose-only effect, or another doubt; inactive means no such curve, though single readings can be large; an effect the other way counts as inactive or inconclusive. Unless noted, on the % scale 0 is the no-effect control and ±100 the full control effect; potency means the concentration at half of the fitted maximal effect.

SMILES	TDP1 cell CPT	KB-3-1 cytotox	HT1080 IDH1KD tx	HT1080NT lethal	KB-V1 cytotox	DT40 TDP1 no CPT
COc1cccc(-n2cc(C(=O)NCCCOC(C)C)c3ccccc3c2=O)c1	-8.7%	i	-0.3%	2.3%	i	6.3%
COc1cc2cc(C)c3nnc(SCC(=O)Nc4cc(C)on4)n3c2cc1OC	-3.2%	i	0.5%	6.1%	i	u
CON(C)C(=O)C[C@@H]1C[C@H](OC(=O)c2ccc([N+](=O)[O-])cc2)CN1C(=O)OC(C)(C)C	-21.1%	i	-0.9%	-4.8%	i	u
O=C(CNC(=O)c1ccccc1O)N/N=C/c1cc(Br)ccc1OC(=O)/C=C/c1ccco1	7.31µM*	u	u	u	u	4.61µM*
O=C(NCCCO)/C(=C/c1ccc(-c2cccc([N+](=O)[O-])c2)o1)NC(=O)c1ccccc1	-0.2%	i	u	-29.1%	i	-25.3%
Cc1cc(NC(=O)Cn2cnc3sc(C)c(-c4ccccc4)c3c2=O)no1	-1.4%	i	-14.8%	-6.6%	20.6µM*	-4.7%
Cn1cc(CN2CCCC(CO)(Cc3cccc(Cl)c3)C2)cn1 (stereo not drawn)	-20.6%	i	-7.1%	-6.3%	i	u
Cc1ccc(CNC(=O)C2CCCN(S(=O)(=O)c3cccc4nsnc34)C2)cc1 (stereo not drawn)	0.1%	i	x	x	i	-14.0%
NC(=O)CC(NC(=O)Cc1ccc(Br)cc1)c1ccc(NC2CCCC2)c([N+](=O)[O-])c1 (stereo not drawn)	u	u	-0.8%	-0.7%	i	u
COCCNS(=O)(=O)c1cc(-c2nn(C)c(=O)c3ccccc23)ccc1C	3.7%	i	-11.2%	-19.7%	u	u
Cc1ccc2c(=O)cc(C(=O)Nc3ccc(S(=O)(=O)N(C)Cc4ccccc4)cc3)oc2c1C	4.11µM*	i	x	x	i	3.26µM*
CCOC(=O)C1CCC(CN(Cc2ccc(OC)cc2)S(=O)(=O)c2ccc(F)c(C(=O)Nc3ccc(C)c(C)c3)c2)CC1 (stereo not drawn)	u	i	x	x	i	-3.8%
NNc1nc(-c2ccccc2Cl)c2cc(Br)ccc2n1	20.6µM*	u	-6.2%	-1.9%	i	5.17µM*
O=C(Nc1cccc(Cl)c1)c1ccc2nc(Cc3ccccc3)oc2c1	20.6µM*	14.6µM*	x	x	u	20.6µM*
NC(=O)CC[C@H](NC(=O)c1ccc(F)cc1)C(=O)OCC(=O)NCc1ccc2c(c1)OCO2	-6.3%	i	6.0%	6.2%	i	-1.7%
CCC(C)(C)C1CCC2(CC1)NC(=S)N(c1ccccc1)N2 (stereo not drawn)	15.0%	u	18.4µM*	u	i	-7.0%
COc1ccc(-c2nnc(-c3cccs3)o2)cc1OC	-5.6%	i	-22.1%	-1.9%	6.51µM*	-21.9%
CN(C)c1ccc(C(=O)Nc2nc3c(s2)CCCC3)cc1	u	i	-17.5%	0.9%	i	u
O=C(N/N=C/c1c(O)ccc2ccccc12)Nc1ccccc1	25.9µM*	u	-10.0%	-7.6%	u	14.6µM*
CCOc1cccc2cc(-c3csc(NC(=O)CCC(=O)NCCN4CCCCC4C)n3)c(=O)oc12 (stereo not drawn)	-3.7%	i	-7.5%	-12.5%	i	u
O=C(Nc1ccc(N2CCOCC2)cc1)C1CCN(C(=O)OCc2ccccc2)CC1	2.0%	i	-6.8%	-19.2%	i	-21.0%
CC[C@@H](C(=O)n1nc(C)cc1C)[C@H](NS(=O)(=O)c1ccc(C)cc1)c1ccccc1	u	i	-30.0%	-24.6%	u	20.6µM*
CSc1nc(SCC(=O)O)c2sc3nc(-c4ccccc4)c4c(c3c2n1)CCC4	-2.7%	i	-2.3%	-25.8%	u	u
CCOC(=O)[C@H]1[C@H]2COc3ccc(Br)cc3[C@@H]2N2C(=O)c3c(C)cc(C)cc3NC(=O)[C@@]12C	u	u	2.2%	3.3%	i	u
COc1ccc(C(=O)NNC(=O)c2ccccn2)cc1	-17.4%	u	18.4µM*	20.6µM*	i	-25.0%
SMILES	TDP1 cell CPT	KB-3-1 cytotox	HT1080 IDH1KD tx	HT1080NT lethal	KB-V1 cytotox	DT40 TDP1 no CPT
Cc1ccc(/C=N/NC(=O)CSc2nc3ccccc3n2C)s1	-14.7%	i	-7.7%	1.1%	14.6µM*	u
CCOC(=O)c1c(NC(=S)Nc2ccccc2)sc(C)c1C	u	i	u	u	i	u
CCn1c(SC(=O)NC2CCCCC2)nnc1-c1cccs1	20.6µM*	u	0.4%	-1.8%	u	23.1µM*
COc1cccc(-n2cc(C(=O)Nc3cccc(C(F)(F)F)c3)c3ccccc3c2=O)c1	16.4µM*	x	x	x	x	u
O=C(NCc1ccc(Cl)cc1)C1CCN(S(=O)(=O)c2cc([N+](=O)[O-])ccc2Cl)CC1	23.1µM*	i	-25.3%	-10.9%	i	16.4µM*
O=C(CCCN1C(=O)/C(=C/c2ccccc2)SC1=S)N1CCOCC1	u	u	-25.4%	-3.4%	u	u
CCN(Cc1ccccc1)C(=O)Cn1cc(S(=O)(=O)Cc2cccc(Cl)c2)c2ccccc21	u	i	x	x	u	u
CC(OC(=O)C1CCCCC1)c1nc2ccccc2[nH]1 (stereo not drawn)	-25.2%	i	3.9%	-0.9%	20.6µM*	-3.2%
N=c1n(CC(=O)c2cccs2)c2ccccc2n1Cc1ccccc1	16.4µM*	u	-4.9%	-5.8%	i	16.4µM*
CCCC(=O)N1CCC1(C)C(=O)NS(=O)(=O)c1cc2c(cc1C)CCCS2(=O)=O (stereo not drawn)	-21.1%	i	1.5%	24.6%	i	-0.7%
COc1ccc(C2CC(=O)N(CC(=O)Nc3ccc(C(C)=O)cc3)c3ccccc3S2)cc1OC (stereo not drawn)	x	i	x	x	u	x
COc1ccc(C(=O)c2cn(CC(=O)Nc3ccc4c(c3)OCCO4)c3ccc(OC)cc3c2=O)cc1	20.6µM*	i	x	x	i	u
Cc1cc(Cl)cc(C)c1OCCn1ccnc1	5.17µM*	u	-23.3%	-10.7%	u	5.17µM*
CC1(C)OC(=O)C2=C(C[C@@H](C3CCCC3)O[C@H]2c2ccc(Cl)cc2)O1	u	u	0.3%	3.1%	u	u
O=C(C1CCN(S(=O)(=O)c2cccs2)CC1)N1CCN(c2ccccc2F)CC1	-10.5%	i	x	x	i	u
Cc1ccc(NC(=O)C(=O)NCC(c2cccnc2)N2CCN(C)CC2)cc1 (stereo not drawn)	-12.0%	i	x	x	u	-7.9%
CSc1ccc(NC(=O)c2cccnc2)cc1C#N	8.4%	i	0.6%	13.8%	i	-14.9%
